Tests used:
Assay in all cases: DAPPL (digital affinity profiling via proximity ligation, sequencing); 10 mM Tris-HCl pH 7.5, 50 mM NaCl, 1 mM DTT, 4% glycerol, room temperature, 30 min; GST-TFs on glutathione beads, 16-mer random dsDNA library, 0.1% formaldehyde crosslink after washing; high values mean tight binding
Conditions in all cases: protein: recombinant; tags: N-terminal GST; dsDNA, one strand shown
ERF = target: T1, ERF (Homo sapiens, UniProt P50548 1-548)
T1 sequence: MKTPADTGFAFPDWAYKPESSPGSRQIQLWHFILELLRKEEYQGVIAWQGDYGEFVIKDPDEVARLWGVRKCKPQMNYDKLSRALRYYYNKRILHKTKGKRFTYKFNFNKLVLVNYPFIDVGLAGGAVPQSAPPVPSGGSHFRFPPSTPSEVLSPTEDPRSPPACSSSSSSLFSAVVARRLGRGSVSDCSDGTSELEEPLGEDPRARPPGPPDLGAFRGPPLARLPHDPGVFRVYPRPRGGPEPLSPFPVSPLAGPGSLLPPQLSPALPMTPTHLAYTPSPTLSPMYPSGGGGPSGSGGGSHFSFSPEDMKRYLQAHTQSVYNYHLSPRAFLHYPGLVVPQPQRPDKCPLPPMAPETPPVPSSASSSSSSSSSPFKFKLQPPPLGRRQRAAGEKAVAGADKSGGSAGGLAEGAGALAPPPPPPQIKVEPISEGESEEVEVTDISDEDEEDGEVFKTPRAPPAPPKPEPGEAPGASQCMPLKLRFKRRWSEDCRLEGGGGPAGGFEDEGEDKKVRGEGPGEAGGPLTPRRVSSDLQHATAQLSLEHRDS
How it was run: (§1)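 Binding signal is given per hexamer as its read frequency for a factor divided by its frequency in the tag-only sample. GST-fused human transcription factors were expressed in yeast, captured on glutathione beads, barcoded with DNA and pooled with that sample, then incubated with 200 nmole of a 16-mer random double-stranded DNA library in Tris/NaCl/DTT/glycerol buffer for 30 min at room temperature. The pools were then washed, crosslinked, proximity-ligated, amplified by PCR and sequenced on an Illumina NextSeq500.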

ETV3L = target: T2, ETV3L (Homo sapiens, UniProt Q6ZN32 1-361)
T2 sequence: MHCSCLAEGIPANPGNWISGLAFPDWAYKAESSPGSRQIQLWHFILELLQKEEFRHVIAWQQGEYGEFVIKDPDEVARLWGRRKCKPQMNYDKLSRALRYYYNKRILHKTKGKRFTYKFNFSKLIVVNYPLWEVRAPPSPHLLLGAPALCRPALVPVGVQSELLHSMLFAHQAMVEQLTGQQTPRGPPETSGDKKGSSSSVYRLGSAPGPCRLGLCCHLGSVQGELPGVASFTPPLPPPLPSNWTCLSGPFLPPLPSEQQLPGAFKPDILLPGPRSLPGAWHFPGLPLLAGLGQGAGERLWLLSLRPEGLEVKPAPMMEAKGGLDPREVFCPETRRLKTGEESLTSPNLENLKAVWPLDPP
How it was run: as §1

ETS2 = target: T3, ETS2 (Homo sapiens, UniProt P15036 1-469)
T3 sequence: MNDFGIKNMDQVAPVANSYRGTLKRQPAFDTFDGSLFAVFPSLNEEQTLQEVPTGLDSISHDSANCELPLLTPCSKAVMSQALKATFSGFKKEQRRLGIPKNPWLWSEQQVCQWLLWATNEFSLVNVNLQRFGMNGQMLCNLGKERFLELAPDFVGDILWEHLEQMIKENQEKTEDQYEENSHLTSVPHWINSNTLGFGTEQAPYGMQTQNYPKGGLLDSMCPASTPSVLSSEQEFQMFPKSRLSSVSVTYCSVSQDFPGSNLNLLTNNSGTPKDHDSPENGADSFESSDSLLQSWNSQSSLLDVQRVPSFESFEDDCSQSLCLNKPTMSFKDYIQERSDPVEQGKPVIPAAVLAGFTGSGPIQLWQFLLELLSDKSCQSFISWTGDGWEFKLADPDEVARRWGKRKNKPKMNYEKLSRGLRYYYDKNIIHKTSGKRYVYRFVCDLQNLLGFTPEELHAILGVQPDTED
How it was run: as §1

SPDEF = target: T4, SPDEF (Homo sapiens, UniProt O95238 1-335)
T4 sequence: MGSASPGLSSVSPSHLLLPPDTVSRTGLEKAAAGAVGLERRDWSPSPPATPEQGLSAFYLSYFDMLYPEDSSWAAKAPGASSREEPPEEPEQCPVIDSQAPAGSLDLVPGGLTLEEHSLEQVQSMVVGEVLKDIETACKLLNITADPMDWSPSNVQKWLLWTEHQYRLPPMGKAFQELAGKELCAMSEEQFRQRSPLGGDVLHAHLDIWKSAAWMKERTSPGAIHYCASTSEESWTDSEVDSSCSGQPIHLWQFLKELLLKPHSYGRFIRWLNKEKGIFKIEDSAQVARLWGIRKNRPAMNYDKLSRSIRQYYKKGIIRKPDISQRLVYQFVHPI
How it was run: as §1

ETV7 = target: T5, ETV7 (Homo sapiens, UniProt Q9Y603 1-341)
T5 sequence: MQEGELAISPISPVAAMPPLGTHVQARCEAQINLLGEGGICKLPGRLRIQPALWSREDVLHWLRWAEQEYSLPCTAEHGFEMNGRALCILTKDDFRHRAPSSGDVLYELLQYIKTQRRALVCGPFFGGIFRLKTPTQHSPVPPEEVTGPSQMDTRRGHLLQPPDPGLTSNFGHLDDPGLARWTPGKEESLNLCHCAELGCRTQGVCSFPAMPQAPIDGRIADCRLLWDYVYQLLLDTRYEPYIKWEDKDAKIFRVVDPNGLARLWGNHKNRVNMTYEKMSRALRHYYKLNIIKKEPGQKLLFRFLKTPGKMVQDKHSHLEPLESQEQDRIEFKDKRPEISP
How it was run: as §1

ELF5 = target: T6, ELF5 (Homo sapiens, UniProt Q9UKW6-2 1-255)
T6 sequence: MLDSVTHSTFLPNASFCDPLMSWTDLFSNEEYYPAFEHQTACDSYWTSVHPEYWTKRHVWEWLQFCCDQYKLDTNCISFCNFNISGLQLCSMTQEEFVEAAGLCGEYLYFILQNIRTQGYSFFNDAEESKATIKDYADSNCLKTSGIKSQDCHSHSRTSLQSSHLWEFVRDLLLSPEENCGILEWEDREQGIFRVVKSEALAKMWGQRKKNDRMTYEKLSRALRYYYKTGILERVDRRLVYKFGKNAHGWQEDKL
How it was run: as §1

ETV3 = target: T7, ETV3 (Homo sapiens, UniProt P41162-2 1-143)
T7 sequence: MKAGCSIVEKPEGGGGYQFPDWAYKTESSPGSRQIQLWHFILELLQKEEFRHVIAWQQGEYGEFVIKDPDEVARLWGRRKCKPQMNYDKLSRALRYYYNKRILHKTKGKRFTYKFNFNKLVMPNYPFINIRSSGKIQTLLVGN
How it was run: as §1

ETV6 = ETV6 (Homo sapiens, UniProt P41212 1-452)
How it was run: as §1

ETV6, sequence (P41212 whole entry): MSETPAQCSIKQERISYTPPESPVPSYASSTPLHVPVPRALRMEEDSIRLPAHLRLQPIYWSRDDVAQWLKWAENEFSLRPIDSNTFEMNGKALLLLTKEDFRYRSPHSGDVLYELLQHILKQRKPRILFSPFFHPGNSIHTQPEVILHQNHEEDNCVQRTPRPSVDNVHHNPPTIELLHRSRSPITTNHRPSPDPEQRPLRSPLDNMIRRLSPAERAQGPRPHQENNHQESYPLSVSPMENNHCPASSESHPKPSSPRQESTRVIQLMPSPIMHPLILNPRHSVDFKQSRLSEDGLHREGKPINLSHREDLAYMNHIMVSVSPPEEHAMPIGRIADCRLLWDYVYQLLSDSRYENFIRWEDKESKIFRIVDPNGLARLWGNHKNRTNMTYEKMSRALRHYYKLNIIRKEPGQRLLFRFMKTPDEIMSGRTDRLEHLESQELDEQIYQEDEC

| Sequence | binding signal (ERF) | binding signal (ETV3L) | binding signal (ETS2) | binding signal (SPDEF) | binding signal (ETV7) | binding signal (ELF5) | binding signal (ETV3) | binding signal (ETV6) |
| --- | --- | --- | --- | --- | --- | --- | --- | --- |
| TTTCAC | 1.44 fold enrichment (6-mer frequency, TF over GST control) | 1.36 fold enrichment (6-mer frequency, TF over GST control) | 1.32 fold enrichment (6-mer frequency, TF over GST control) | 1.33 fold enrichment (6-mer frequency, TF over GST control) | 1.4 fold enrichment (6-mer frequency, TF over GST control) | 1.42 fold enrichment (6-mer frequency, TF over GST control) | 1.32 fold enrichment (6-mer frequency, TF over GST control) | 1.3 fold enrichment (6-mer frequency, TF over GST control) |
| TTTAAG | 1.3 fold enrichment (6-mer frequency, TF over GST control) | 1.26 fold enrichment (6-mer frequency, TF over GST control) | 1.36 fold enrichment (6-mer frequency, TF over GST control) | 1.44 fold enrichment (6-mer frequency, TF over GST control) | 1.33 fold enrichment (6-mer frequency, TF over GST control) | 1.32 fold enrichment (6-mer frequency, TF over GST control) | 1.24 fold enrichment (6-mer frequency, TF over GST control) | 1.26 fold enrichment (6-mer frequency, TF over GST control) |
| CGTATA | 1.13 fold enrichment (6-mer frequency, TF over GST control) | 1.1 fold enrichment (6-mer frequency, TF over GST control) | 1.11 fold enrichment (6-mer frequency, TF over GST control) | 1.21 fold enrichment (6-mer frequency, TF over GST control) | 1.15 fold enrichment (6-mer frequency, TF over GST control) | 1.16 fold enrichment (6-mer frequency, TF over GST control) | 1.18 fold enrichment (6-mer frequency, TF over GST control) | 1.08 fold enrichment (6-mer frequency, TF over GST control) |
| TACTTC | 3.18 fold enrichment (6-mer frequency, TF over GST control) | 3.22 fold enrichment (6-mer frequency, TF over GST control) | 3.64 fold enrichment (6-mer frequency, TF over GST control) | 4.31 fold enrichment (6-mer frequency, TF over GST control) | 3.62 fold enrichment (6-mer frequency, TF over GST control) | 4.77 fold enrichment (6-mer frequency, TF over GST control) | 3.67 fold enrichment (6-mer frequency, TF over GST control) | 4.67 fold enrichment (6-mer frequency, TF over GST control) |
| ATATAC | 1.19 fold enrichment (6-mer frequency, TF over GST control) | 1.17 fold enrichment (6-mer frequency, TF over GST control) | 1.26 fold enrichment (6-mer frequency, TF over GST control) | 1.29 fold enrichment (6-mer frequency, TF over GST control) | 1.24 fold enrichment (6-mer frequency, TF over GST control) | 1.12 fold enrichment (6-mer frequency, TF over GST control) | 1.17 fold enrichment (6-mer frequency, TF over GST control) | 1.19 fold enrichment (6-mer frequency, TF over GST control) |
| GTTCTT | 1.16 fold enrichment (6-mer frequency, TF over GST control) | 1.28 fold enrichment (6-mer frequency, TF over GST control) | 1.2 fold enrichment (6-mer frequency, TF over GST control) | 1.06 fold enrichment (6-mer frequency, TF over GST control) | 1.18 fold enrichment (6-mer frequency, TF over GST control) | 1.24 fold enrichment (6-mer frequency, TF over GST control) | 1.09 fold enrichment (6-mer frequency, TF over GST control) | 1.15 fold enrichment (6-mer frequency, TF over GST control) |
| GCTCCT | 1.54 fold enrichment (6-mer frequency, TF over GST control) | 1.61 fold enrichment (6-mer frequency, TF over GST control) | 1.45 fold enrichment (6-mer frequency, TF over GST control) | 1.54 fold enrichment (6-mer frequency, TF over GST control) | 1.43 fold enrichment (6-mer frequency, TF over GST control) | 1.44 fold enrichment (6-mer frequency, TF over GST control) | 1.37 fold enrichment (6-mer frequency, TF over GST control) | 1.5 fold enrichment (6-mer frequency, TF over GST control) |
| AATGAC | 1.35 fold enrichment (6-mer frequency, TF over GST control) | 1.43 fold enrichment (6-mer frequency, TF over GST control) | 1.45 fold enrichment (6-mer frequency, TF over GST control) | 1.37 fold enrichment (6-mer frequency, TF over GST control) | 1.29 fold enrichment (6-mer frequency, TF over GST control) | 1.36 fold enrichment (6-mer frequency, TF over GST control) | 1.35 fold enrichment (6-mer frequency, TF over GST control) | 1.49 fold enrichment (6-mer frequency, TF over GST control) |
| CCCTAC | 1.37 fold enrichment (6-mer frequency, TF over GST control) | 1.53 fold enrichment (6-mer frequency, TF over GST control) | 1.42 fold enrichment (6-mer frequency, TF over GST control) | 1.43 fold enrichment (6-mer frequency, TF over GST control) | 1.37 fold enrichment (6-mer frequency, TF over GST control) | 1.61 fold enrichment (6-mer frequency, TF over GST control) | 1.41 fold enrichment (6-mer frequency, TF over GST control) | 1.6 fold enrichment (6-mer frequency, TF over GST control) |

Reference: article PMC7862700, “An all-to-all approach to the identification of sequence-specific readers for epigenetic DNA modifications on cytosine”
